For test [1], the target named is High affinity nerve growth factor receptor (Homo sapiens) (UniProt P04629). Particulars: at 1 µM.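 Further: each value is the mean percent inhibition of TRKA.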
Test [2] deals with BDNF/NT-3 growth factors receptor (Homo sapiens) (UniProt Q16620). Conditions: at 0.1 µM.
Test [3] shares this target. Particulars: at 1 µM.
Test [4] concerns the target NT-3 growth factor receptor (Homo sapiens) (UniProt Q16288). Particulars: at 0.1 µM.
Test [5] shares this target. Particulars: at 1 µM.
The target in test [6] is T1, Tyrosine-protein kinase TXK (Homo sapiens) (UniProt P42681).
T1 sequence (whole entry): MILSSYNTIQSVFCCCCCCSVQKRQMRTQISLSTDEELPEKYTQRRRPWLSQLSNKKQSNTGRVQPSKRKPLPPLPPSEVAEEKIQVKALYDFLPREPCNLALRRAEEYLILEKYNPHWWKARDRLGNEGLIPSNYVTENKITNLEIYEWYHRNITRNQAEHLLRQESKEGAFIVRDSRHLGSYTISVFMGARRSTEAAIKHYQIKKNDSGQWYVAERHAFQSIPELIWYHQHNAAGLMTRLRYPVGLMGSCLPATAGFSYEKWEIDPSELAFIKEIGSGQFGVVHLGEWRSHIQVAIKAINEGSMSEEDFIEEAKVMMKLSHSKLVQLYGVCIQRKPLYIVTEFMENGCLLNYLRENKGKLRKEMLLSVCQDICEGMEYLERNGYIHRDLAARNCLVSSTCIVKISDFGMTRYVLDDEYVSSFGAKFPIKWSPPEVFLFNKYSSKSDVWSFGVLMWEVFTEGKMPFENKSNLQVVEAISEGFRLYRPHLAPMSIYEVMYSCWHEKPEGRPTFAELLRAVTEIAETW
Particulars: at 0.1 µM.

The target of test [7] is T1, Tyrosine-protein kinase TXK (Homo sapiens). Conditions: at 1 µM.
Test [8] has as its target Non-receptor tyrosine-protein kinase TYK2 (Homo sapiens) (UniProt P29597). Particulars: at 0.1 µM.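 Further: each value is a mean of the inhibition readings.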
Test [9] addresses T2, Dual specificity protein kinase TTK (Homo sapiens) (UniProt P33981).
T2 sequence (whole entry): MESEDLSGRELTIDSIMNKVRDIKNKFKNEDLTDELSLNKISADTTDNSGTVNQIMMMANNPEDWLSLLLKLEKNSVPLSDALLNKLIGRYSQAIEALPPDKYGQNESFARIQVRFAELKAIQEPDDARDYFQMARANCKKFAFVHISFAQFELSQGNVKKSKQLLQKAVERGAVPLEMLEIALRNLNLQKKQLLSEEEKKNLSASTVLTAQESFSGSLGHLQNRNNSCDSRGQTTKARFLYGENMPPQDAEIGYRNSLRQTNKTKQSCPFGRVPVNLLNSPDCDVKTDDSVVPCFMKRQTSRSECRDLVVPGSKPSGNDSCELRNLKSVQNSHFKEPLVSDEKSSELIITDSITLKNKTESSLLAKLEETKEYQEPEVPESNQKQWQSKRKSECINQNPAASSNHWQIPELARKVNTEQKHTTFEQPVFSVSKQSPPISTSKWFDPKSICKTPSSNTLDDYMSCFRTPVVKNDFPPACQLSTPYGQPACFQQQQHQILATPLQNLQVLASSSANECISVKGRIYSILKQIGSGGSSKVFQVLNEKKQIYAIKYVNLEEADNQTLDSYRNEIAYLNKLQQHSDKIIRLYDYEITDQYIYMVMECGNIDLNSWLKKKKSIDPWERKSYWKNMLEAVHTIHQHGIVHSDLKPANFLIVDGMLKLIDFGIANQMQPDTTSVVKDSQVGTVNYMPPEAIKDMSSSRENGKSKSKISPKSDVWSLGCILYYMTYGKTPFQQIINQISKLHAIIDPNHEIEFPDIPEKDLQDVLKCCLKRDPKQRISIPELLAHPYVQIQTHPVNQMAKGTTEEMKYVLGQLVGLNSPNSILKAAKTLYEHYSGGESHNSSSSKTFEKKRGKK
Particulars: at 1 µM.

Test [10] addresses T3, Aurora kinase A (Homo sapiens) (UniProt O14965).
T3 sequence (whole entry): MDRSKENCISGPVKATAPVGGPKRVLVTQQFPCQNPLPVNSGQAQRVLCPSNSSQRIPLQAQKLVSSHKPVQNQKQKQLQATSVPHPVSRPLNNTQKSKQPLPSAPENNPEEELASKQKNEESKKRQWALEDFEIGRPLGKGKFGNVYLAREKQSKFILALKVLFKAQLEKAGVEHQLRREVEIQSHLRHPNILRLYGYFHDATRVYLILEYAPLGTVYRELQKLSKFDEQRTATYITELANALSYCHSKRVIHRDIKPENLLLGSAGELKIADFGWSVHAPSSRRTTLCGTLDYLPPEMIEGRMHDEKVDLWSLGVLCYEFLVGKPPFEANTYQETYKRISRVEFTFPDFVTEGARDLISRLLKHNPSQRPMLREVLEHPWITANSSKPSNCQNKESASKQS
Particulars: at 0.1 µM.

Test [11] has as its target T3, Aurora kinase A (Homo sapiens). Particulars: at 1 µM.
Test [12] has as its target Aurora kinase B (Homo sapiens) (UniProt Q96GD4). Conditions: at 0.1 µM.
The target is the same in test [13]. Conditions: at 1 µM.
In test [14] the target is T4, Aurora kinase C (Homo sapiens) (UniProt Q9UQB9).
T4 sequence (whole entry): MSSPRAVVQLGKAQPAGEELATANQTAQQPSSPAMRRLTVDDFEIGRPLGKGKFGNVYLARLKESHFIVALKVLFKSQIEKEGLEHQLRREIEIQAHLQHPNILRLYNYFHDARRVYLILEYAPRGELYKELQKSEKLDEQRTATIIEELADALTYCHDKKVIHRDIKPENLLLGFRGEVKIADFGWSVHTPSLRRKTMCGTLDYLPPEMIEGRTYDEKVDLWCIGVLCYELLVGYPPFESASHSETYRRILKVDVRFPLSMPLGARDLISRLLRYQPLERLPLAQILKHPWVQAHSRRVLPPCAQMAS
Particulars: at 0.1 µM.

The target in test [15] is T4, Aurora kinase C (Homo sapiens). Conditions: at 1 µM.
Test [16] addresses Serine/threonine-protein kinase 10 (Homo sapiens) (UniProt O94804). Conditions: at 0.1 µM.
Test [17] has the same target. Conditions: at 1 µM.
Test [18] deals with T5, Mitogen-activated protein kinase kinase kinase kinase 2 (Homo sapiens) (UniProt Q12851).
T5 sequence (whole entry): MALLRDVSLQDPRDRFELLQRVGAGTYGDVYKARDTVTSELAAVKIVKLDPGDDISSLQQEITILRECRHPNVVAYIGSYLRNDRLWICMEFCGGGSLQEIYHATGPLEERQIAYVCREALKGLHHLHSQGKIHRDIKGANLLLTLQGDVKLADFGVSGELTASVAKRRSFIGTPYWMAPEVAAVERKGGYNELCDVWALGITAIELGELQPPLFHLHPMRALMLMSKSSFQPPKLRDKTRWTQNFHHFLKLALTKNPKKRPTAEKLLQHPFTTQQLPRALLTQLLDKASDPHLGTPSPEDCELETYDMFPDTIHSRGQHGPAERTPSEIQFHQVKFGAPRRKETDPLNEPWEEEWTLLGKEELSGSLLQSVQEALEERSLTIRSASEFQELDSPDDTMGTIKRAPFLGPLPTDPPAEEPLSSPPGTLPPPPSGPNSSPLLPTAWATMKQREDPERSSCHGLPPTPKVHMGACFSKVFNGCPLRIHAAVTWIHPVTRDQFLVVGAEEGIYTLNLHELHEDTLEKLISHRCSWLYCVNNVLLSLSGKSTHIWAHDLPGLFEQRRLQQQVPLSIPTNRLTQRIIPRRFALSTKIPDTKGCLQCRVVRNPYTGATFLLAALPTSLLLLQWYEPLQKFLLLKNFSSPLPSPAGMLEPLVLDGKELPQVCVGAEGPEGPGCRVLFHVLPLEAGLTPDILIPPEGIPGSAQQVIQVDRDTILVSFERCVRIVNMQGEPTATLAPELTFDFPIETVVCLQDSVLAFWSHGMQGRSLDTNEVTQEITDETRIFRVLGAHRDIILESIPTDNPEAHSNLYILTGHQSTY
Conditions: at 0.1 µM.

The target in test [19] is T5, Mitogen-activated protein kinase kinase kinase kinase 2 (Homo sapiens). Conditions: at 1 µM.
Test [20] addresses Mitogen-activated protein kinase kinase kinase kinase 4 (Homo sapiens) (UniProt O95819). Conditions: at 0.1 µM.

In ChEMBL document CHEMBL1961873, “Compounds: GSK PKIS; Assays: Nanosyn kinase panel” (2012) one finds inhibition data, which are given here for five compounds.

One may read the inhibition as the drop in the measured response relative to a control, in per cent.

Chain of Non-receptor tyrosine-protein kinase TYK2 (Homo sapiens) (P29597 whole entry): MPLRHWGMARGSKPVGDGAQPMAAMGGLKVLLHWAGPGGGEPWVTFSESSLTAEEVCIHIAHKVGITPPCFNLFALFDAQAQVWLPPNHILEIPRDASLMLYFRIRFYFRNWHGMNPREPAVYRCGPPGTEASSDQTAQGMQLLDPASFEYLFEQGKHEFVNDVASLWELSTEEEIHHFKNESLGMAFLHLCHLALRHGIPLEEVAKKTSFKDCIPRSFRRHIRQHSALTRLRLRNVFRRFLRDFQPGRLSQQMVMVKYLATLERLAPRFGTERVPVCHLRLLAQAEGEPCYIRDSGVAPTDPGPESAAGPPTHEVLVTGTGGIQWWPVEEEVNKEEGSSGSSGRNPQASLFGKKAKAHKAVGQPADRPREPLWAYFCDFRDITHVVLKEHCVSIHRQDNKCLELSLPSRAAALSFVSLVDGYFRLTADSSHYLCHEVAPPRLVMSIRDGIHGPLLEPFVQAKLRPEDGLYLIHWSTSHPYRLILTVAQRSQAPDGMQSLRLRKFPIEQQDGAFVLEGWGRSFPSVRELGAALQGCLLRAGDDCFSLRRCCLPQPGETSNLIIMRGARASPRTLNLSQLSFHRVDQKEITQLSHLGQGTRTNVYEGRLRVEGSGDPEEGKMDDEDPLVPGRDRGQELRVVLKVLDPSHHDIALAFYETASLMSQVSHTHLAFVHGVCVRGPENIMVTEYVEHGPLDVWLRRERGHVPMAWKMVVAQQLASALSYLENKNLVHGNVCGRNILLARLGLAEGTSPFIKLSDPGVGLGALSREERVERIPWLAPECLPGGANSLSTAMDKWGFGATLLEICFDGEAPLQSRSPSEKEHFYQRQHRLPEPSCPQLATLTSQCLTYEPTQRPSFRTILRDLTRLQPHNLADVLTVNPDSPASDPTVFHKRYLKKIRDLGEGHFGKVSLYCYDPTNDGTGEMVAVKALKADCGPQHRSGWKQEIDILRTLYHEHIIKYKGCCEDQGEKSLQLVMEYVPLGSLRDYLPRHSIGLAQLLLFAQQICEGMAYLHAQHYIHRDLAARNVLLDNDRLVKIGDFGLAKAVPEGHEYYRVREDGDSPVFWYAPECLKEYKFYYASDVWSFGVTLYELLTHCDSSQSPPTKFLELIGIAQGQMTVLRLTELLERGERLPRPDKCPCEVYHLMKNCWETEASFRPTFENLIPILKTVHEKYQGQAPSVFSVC
Chain of Serine/threonine-protein kinase 10 (Homo sapiens) (O94804 whole entry, looked up): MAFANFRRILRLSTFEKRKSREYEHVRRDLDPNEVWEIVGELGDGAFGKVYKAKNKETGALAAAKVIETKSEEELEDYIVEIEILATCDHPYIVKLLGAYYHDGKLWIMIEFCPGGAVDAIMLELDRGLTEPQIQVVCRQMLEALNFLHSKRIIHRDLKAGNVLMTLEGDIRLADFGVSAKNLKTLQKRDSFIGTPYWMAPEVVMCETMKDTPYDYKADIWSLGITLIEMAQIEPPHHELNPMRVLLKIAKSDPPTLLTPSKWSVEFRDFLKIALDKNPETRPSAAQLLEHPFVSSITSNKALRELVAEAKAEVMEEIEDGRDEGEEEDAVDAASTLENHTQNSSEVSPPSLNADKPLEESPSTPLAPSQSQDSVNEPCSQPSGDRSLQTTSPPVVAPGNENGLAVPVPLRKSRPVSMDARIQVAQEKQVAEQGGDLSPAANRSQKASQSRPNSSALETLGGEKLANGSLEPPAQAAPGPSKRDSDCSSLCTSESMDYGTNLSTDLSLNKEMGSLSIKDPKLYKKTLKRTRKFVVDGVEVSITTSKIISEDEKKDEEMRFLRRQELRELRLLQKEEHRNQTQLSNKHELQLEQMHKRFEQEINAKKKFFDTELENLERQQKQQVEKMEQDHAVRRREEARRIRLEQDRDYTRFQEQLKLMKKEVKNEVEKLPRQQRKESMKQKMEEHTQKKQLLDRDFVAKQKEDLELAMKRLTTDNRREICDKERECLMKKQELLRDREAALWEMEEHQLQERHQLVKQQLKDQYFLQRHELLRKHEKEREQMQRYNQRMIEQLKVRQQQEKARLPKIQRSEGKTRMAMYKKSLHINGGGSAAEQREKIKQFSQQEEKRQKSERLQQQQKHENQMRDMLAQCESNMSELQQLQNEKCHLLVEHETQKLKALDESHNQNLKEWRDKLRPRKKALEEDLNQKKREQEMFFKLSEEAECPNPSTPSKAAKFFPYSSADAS
Chain of Mitogen-activated protein kinase kinase kinase kinase 4 (Homo sapiens) (O95819 2-1239 limits assumed): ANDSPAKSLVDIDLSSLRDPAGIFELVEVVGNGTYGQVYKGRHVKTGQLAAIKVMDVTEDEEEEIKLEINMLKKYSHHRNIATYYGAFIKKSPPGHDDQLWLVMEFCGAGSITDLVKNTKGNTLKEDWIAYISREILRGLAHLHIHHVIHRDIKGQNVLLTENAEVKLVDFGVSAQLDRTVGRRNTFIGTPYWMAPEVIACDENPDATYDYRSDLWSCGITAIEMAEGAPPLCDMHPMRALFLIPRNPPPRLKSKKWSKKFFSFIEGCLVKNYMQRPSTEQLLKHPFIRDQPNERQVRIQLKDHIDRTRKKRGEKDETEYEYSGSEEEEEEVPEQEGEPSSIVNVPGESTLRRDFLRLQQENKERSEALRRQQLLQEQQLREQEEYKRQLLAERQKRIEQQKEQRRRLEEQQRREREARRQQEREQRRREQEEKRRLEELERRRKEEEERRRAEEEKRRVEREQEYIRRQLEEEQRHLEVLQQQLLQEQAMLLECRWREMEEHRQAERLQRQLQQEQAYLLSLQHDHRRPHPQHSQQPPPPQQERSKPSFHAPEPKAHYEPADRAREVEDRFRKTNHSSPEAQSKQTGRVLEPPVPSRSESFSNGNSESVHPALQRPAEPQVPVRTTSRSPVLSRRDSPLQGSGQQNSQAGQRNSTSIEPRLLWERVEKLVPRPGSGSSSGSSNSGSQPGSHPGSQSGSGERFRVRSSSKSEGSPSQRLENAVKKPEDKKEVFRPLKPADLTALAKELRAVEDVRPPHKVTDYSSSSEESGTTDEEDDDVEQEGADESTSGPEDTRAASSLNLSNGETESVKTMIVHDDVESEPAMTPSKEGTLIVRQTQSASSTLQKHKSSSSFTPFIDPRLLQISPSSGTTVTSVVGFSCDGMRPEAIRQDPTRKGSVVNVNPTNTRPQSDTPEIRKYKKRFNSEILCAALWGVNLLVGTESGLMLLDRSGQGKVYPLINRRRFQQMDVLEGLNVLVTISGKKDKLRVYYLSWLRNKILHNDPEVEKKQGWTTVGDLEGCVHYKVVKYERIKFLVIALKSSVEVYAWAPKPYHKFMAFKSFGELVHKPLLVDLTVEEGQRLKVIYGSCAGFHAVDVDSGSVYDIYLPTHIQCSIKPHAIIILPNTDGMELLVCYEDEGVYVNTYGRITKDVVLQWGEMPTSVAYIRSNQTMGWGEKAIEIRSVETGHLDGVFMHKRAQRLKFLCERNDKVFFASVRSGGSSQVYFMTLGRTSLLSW
Chain of NT-3 growth factor receptor (Homo sapiens) (Q16288 32-839 limits assumed): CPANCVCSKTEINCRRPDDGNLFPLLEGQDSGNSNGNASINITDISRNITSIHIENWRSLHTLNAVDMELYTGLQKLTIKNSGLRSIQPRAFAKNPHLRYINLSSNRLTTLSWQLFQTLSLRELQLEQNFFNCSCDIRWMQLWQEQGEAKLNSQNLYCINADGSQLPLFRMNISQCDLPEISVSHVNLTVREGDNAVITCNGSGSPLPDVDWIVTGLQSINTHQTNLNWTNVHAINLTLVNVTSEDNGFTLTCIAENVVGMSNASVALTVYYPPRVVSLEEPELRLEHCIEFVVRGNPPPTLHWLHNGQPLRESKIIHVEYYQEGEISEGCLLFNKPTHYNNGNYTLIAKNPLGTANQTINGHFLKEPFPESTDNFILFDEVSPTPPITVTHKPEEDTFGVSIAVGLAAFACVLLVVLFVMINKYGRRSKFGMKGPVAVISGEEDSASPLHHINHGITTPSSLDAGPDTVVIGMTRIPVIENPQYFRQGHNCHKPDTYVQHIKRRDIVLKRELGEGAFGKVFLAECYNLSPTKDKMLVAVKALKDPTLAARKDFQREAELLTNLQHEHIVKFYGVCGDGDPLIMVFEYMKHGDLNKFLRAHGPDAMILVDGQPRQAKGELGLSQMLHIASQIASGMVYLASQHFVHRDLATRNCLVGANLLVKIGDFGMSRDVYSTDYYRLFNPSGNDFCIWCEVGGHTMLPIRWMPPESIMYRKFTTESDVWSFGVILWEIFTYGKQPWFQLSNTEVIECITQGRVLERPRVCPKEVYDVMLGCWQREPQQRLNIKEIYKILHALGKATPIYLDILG
Chain of Aurora kinase B (Homo sapiens) (Q96GD4 whole entry): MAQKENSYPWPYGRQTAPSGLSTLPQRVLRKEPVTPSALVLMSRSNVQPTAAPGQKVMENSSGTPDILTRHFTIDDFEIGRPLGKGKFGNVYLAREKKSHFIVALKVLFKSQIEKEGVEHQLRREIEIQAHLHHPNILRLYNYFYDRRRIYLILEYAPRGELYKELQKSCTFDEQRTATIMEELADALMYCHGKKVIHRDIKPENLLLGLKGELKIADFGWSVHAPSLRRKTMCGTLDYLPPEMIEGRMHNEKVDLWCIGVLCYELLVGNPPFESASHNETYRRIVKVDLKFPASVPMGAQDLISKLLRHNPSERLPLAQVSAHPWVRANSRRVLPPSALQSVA

On to `COc1c(C(N)=O)cc(-c2ccc(Cl)cc2)cc1-c1ccc(S(N)(=O)=O)cc1`, for which the inhibition in test [1] was determined as 4.22%; in test [2], 2.88%; in [3], 3.12%; in [4], 2.54%; in test [5], 2.2%; in test [6] it was 9.73%. Also, the inhibition in [7] is 4.4%; in test [8], -0.68%; in [9], 12.9%; in [10], 2.86%; in test [11], 3.86%; in [12] it was 2.21%. Besides, the inhibition in [13] is 3.28%; in test [14], -0.05%; in [15], 0.52%; in test [16], 5.14%; in test [17] it was 6.24%; in [18] it was 0.59%. Moreover, the values for the inhibition in test [19] and in test [20] were 2.11% and 6.38%, respectively.

Take `NS(=O)(=O)c1ccc(N/N=C2\C(=O)Nc3cccc(CCc4ccncc4)c32)cc1`: the inhibition came to 19.1% in test [1]; 17% in test [2]; 45.4% in test [3]; 17.3% in test [4]; 41.9% in test [5]; 2.92% in test [6]. Moreover, the inhibition is 8.22% in test [7]; -0.26% in test [8]; 38.7% in [9]; 28.1% in [10]; 20.6% in [11]; 3.64% in [12]. The inhibition is 7.9% in [13]; 5% in [14]; 8.21% in [15]; -0.95% in [16]; 0.03% in [17]; 1.75% in test [18]. Further, the inhibition in test [19] is 3.46%; in test [20] it was 4.39%.

Consider `CC1=C(C(=O)Nc2ccc3[nH]ncc3c2)C(c2ccc(F)cc2)N=C(c2ccc(C(F)(F)F)nc2)N1` (stereo not given), for which the inhibition stood at 4.07% in test [1]; 1.02% in [2]; 1.46% in test [3]; 2.88% in test [4]; 3.8% in test [5]; 3.02% in test [6]. Also, the inhibition is 4.16% in test [7]; -0.65% in test [8]; -4.56% in test [9]; 4.97% in [10]; 51% in test [11]; 3.38% in [12]. In addition, the inhibition amounted to 16.9% in test [13]; 3.47% in test [14]; 21.3% in test [15]; 0.31% in test [16]; 2.22% in test [17]; 1.59% in test [18]. Also, the inhibition in [19] came to 2.35%; in test [20], 2.89%.

In the case of `O=C1Nc2ccccc2/C1=C1\CCc2cc(O)ccc21`, the inhibition came to 70.6% in test [1]; 28.6% in test [2]; 78% in test [3]; 28% in test [4]; 77.5% in [5]; 2.88% in [6]. For the same compound, the inhibition in test [7] was 8.68%; in test [8], -2.35%; in [9] it was 31.4%; in test [10] it was 8.42%; in test [11], 70.9%; in test [12], 44.8%. The inhibition in test [13] was determined as 80.5%; in test [14], 53.7%; in test [15], 93.4%; in [16], 6.67%; in test [17], 16.1%; in [18], 12.1%. The inhibition amounted to 52.6% in test [19] and 23.3% in test [20].

On to `CS(=O)(=O)CCNCc1ccc(-c2ccc3ncnc(Nc4ccc(OCc5cccc(C(F)(F)F)c5)cc4)c3c2)o1`, for which the inhibition in test [1] was found to be 7.21%; in test [2], 4.9%; in test [3], 17.5%; in [4], 3%; in [5], 10.1%; in test [6], 5.9%. Moreover, the inhibition in [7] is 5.59%; in test [8], -2.56%; in test [9], 8.3%; in test [10], 3.79%; in test [11], 4.78%; in test [12], 5.65%. Also, the inhibition in [13] was 4.87%; in test [14], 1.93%; in [15] it was 4.53%; in test [16] it was 9.88%; in test [17] it was 11.7%; in test [18] it was -0.93%. Further, the values for the inhibition in test [19] and in test [20] were 2.32% and 2.66%, respectively.
